Screen size: about 5,500 compounds; about 2,000 (36%) were called active. About 18% were inconclusive and are not listed. No stated cut-off is given here; in the data, active means normalized growth mostly below about 0.91 (no sharp cut-off); inconclusive means no clear call, values can overlap the other calls; inactive means mostly above about 0.92. The list shows a part of the results.
Assay: chemical genetic growth profiling, strain panel (AID 1159580);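 further: tested at 20 µM; growth read once vehicle control cultures reached saturation at 30 °C; 1 = growth at the plate median or of vehicle wells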
Details: S. cerevisiae deletion strains, growth OD

Measured: normalized growth

Cc1cc(=O)c2c(O)cc(O)c(C)c2o1
active: locus YDR137W, strain rgp1, stronger effect = lower value 0.504 | locus YDR195W, strain ref2 1.34 [resistant] | locus YDR335W, strain msn5, stronger effect = lower value 0.897 | locus YER155C, strain BEM2 (second series), stronger effect = lower value 0.808 | locus YHR142W, strain chs7, stronger effect = lower value 0.869
inactive: locus YAL021C, strain ccr4, stronger effect = lower value 0.976 | locus YAL026C, strain drs2, stronger effect = lower value 0.926 | locus YAL030W, strain snc1, stronger effect = lower value 0.954 | locus YBL061C, strain skt5, stronger effect = lower value 0.951 | locus YBR009C, strain hhf1, stronger effect = lower value 0.953 | locus YBR021W, strain FUR4, stronger effect = lower value 0.995 | locus YBR023C, strain chs3, stronger effect = lower value 0.936 | locus YBR171W, strain sec66, stronger effect = lower value 0.921 | locus YBR229C, strain ROT2, stronger effect = lower value 0.987 | locus YBR231C, strain swc5, stronger effect = lower value 0.924 | locus YBR279W, strain paf1, stronger effect = lower value 0.946 | locus YCL011C, strain gbp2, stronger effect = lower value 0.951 | locus YCL016C, strain dcc1, stronger effect = lower value 0.937 | locus YCL029C, strain bik1, stronger effect = lower value 0.994 | locus YCL061C, strain MRC1, stronger effect = lower value 0.938 | locus YCL069W, strain vba3, stronger effect = lower value 0.982 | locus YCR088W, strain abp1, stronger effect = lower value 0.965 | locus YDL005C, strain med2, stronger effect = lower value 0.963 | locus YDL035C, strain GPR1, stronger effect = lower value 1.02 | locus YDL040C, strain nat1, stronger effect = lower value 0.979 | locus YDL074C, strain BRE1, stronger effect = lower value 1.02 | locus YDL101C, strain DUN1, stronger effect = lower value 0.975 | locus YDL134C, strain PPH21, stronger effect = lower value 0.996 | locus YDL185W, strain tfp1, stronger effect = lower value 0.962 | locus YDL192W, strain arf1, stronger effect = lower value 0.988 | locus YDR001C, strain nth1, stronger effect = lower value 0.959 | locus YDR069C, strain doa4, stronger effect = lower value 0.962 | locus YDR101C, strain arx1, stronger effect = lower value 1.01 | locus YDR159W, strain sac3, stronger effect = lower value 0.907 | locus YDR162C, strain NBP2, stronger effect = lower value 1.03 | locus YDR297W, strain sur2, stronger effect = lower value 0.966 | locus YDR318W, strain mcm21, stronger effect = lower value 0.988 | locus YDR334W, strain swr1, stronger effect = lower value 0.951 | locus YDR388W, stronger effect = lower value 0.98 | locus YDR392W, strain spt3, stronger effect = lower value 0.753 | locus YDR502C, strain sam2, stronger effect = lower value 0.977 | locus YEL003W, strain gim4, stronger effect = lower value 0.95 | locus YEL037C, strain rad23, stronger effect = lower value 0.961 | locus YEL061C, strain CIN8 (second series), stronger effect = lower value 0.943 | locus YEL061C, strain CIN8, stronger effect = lower value 0.993 | locus YER015W, strain faa2, stronger effect = lower value 0.95 | locus YER016W, strain bim1, stronger effect = lower value 0.937 | locus YER110C, stronger effect = lower value 0.968 | locus YER111C, strain swi4, stronger effect = lower value 0.934 | locus YER155C, strain BEM2, stronger effect = lower value 0.987 | locus YER167W, strain BCK2, stronger effect = lower value 1 | locus YFR010W, strain ubp6, stronger effect = lower value 0.942 | locus YGL078C, strain dbp3, stronger effect = lower value 0.965 | locus YGL086W, strain mad1, stronger effect = lower value 1 | locus YGL167C, strain pmr1, stronger effect = lower value 0.936 | locus YGL173C, strain kem1, stronger effect = lower value 0.946 | locus YGL227W, strain vid30, stronger effect = lower value 0.957 | locus YGL240W, strain doc1, stronger effect = lower value 0.931 | locus YGL248W, strain PDE1, stronger effect = lower value 0.995 | locus YGL253W, strain hxk2, stronger effect = lower value 0.962 | locus YGR078C, strain PAC10, stronger effect = lower value 0.985 | locus YGR135W, strain pre9, stronger effect = lower value 0.965 | locus YGR229C, strain SMI1, stronger effect = lower value 1.01 | locus YGR252W, strain gcn5, stronger effect = lower value 1.03 | locus YHR013C, strain ard1, stronger effect = lower value 1.05 | locus YHR027C, strain rpn1, stronger effect = lower value 0.964 | locus YHR030C, strain SLT2, stronger effect = lower value 0.996 | locus YHR079C, strain IRE1 (second series), stronger effect = lower value 0.988 | locus YHR094C, strain hxt1, stronger effect = lower value 0.983 | locus YHR129C, strain ARP1, stronger effect = lower value 0.985 | locus YHR200W, strain rpn10, stronger effect = lower value 0.96 | locus YIL066C, strain RNR3, stronger effect = lower value 0.991 | locus YIL073C, strain SPO22, stronger effect = lower value 0.967 | locus YIL125W, strain kgd1, stronger effect = lower value 1 | locus YIR030C, strain dcg1, stronger effect = lower value 0.973 | locus YJL092W, strain hpr5, stronger effect = lower value 0.964 | locus YJL095W, strain BCK1 (second series), stronger effect = lower value 0.962 | locus YJL095W, strain BCK1, stronger effect = lower value 0.962 | locus YJL115W, strain asf1, stronger effect = lower value 0.971 | locus YJL129C, strain trk1, stronger effect = lower value 0.901 | locus YJL134W, strain LCB3, stronger effect = lower value 0.989 | locus YJL154C, strain vps35, stronger effect = lower value 0.977 | locus YJL164C, strain tpk1, stronger effect = lower value 0.946 | locus YJL166W, strain qcr8, stronger effect = lower value 0.956
